The campaign covered roughly 370,000 compounds. About 4,100 (1.1%) were called active.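 Rule for the calls: active = inhibition above the mean over all tested compounds plus 3 SD (cut at about 3.6% in these data); inactive = the rest.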 The list comes from a sample in which actives are over-represented; it also holds similar structures and randomly drawn compounds.

Usually inhibition stands for the relative decrease from the control value, in per cent.

This test is described as follows: DAX1 (NR0B1) inhibitors on StAR promoter, primary screen, cell-based, luminescence, SF-1 (NR5A1), full-length DAX-1 (AID 652010).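 Note: 0% = DAX-1 cells with DMSO and 100% = cells lacking DAX-1 with DMSO; higher inhibition means more luminescence from relief of DAX-1 repression.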 To be noted: HEK293T StAR-luciferase reporter, SF-1/DAX-1 repression relief; at 6.8 µM; hits give high values. (A reporter such as luciferase makes a cellular process visible.)
For the compound `O=C1Nc2ccccc2C1=NN=Cc1ccco1`, the inhibition was -1.23% (inactive).

Consider `Cc1cc(C)cc(NC(=O)NC2CCCCCCC2)c1`, for which the inhibition was 3.33% (inactive).

Take `Cc1ccc(-n2cc3ccc([N+](=O)[O-])cc3n2)cc1`: the inhibition is 4.78% (active).

Turning to `COc1cccc(CNC(=O)[C@H]2CCCN2C(=O)[C@H]2CCCN2C(=O)c2cc(F)cc(F)c2)c1`, the inhibition was 0.51% (inactive).

Regarding `CC(=O)Nc1ccc(S(=O)(=O)Oc2ccc(Br)cc2C(=S)N2CCOCC2)cc1`, the inhibition was -1.94% (inactive).

On to `CC(OC(=O)CNC(=O)c1ccco1)C(=O)Nc1ccc(Cl)cn1` (stereo unspecified), for which the inhibition is -0.16% (inactive).

For `Cc1ccc(NS(=O)(=O)c2cc3c(cc2Br)NC(=O)CO3)cc1C`, the inhibition is -2.1% (inactive).

Turning to `Cc1ccc(-n2c(SCC(=O)Nc3ccc(S(=O)(=O)Nc4nccs4)cc3)nnc2-c2cccnc2)cc1`, the inhibition was 0.65% (inactive).

`CCCCOc1ccc(-c2nnc(-c3ccco3)o2)cc1`: the inhibition was 4.13% (active).

For the compound `Cc1nc(N)sc1N=Nc1c(C)n(C)n(-c2ccccc2)c1=O`, the inhibition is 0.04% (inactive).

In the case of `O=C(NC1CCCC1)C1CSCCS(=O)(=O)N1Cc1ccccc1` (stereo unspecified), the inhibition is 0.54% (inactive).

As to `CN(Cc1ccccc1Cl)C(=O)C1CCC(=O)N(CCc2cccc(F)c2)C1` (stereo unspecified), the inhibition is 0.69% (inactive).

Turning to `COc1cccc(NC(=O)CCc2nnc3ccc(N4CCC(C)CC4)nn23)c1`, the inhibition was -0.5% (inactive).

As to `Cc1ccsc1C(=O)OCC(=O)NCCc1ccccc1`, the inhibition was 3.66% (active).

With `CCCCNC(=O)C[C@H]1C[C@@]2(C(=O)OC)C(=C[C@H](COCc3ccccc3)O[C@@H]2C)N(Cc2ccc(Cl)cc2Cl)C1=O`, the inhibition is -0.49% (inactive).

As for `CCOc1ccc(NS(=O)(=O)c2ccc(C(=O)NCC(c3ccccc3OC)N3CCCC3)cc2)cc1` (stereo unspecified), the inhibition is 1.1% (inactive).

As to `CN(CC(=O)Nc1ccc(F)cc1)CC(=O)N1CCCCC1`, the inhibition was 3.7% (active).

For `CCOc1ccccc1NC(=O)CCc1nnc2ccc(NCc3ccco3)nn12`, the inhibition is -0.55% (inactive).

As for `O=C(Cn1c(=O)sc2ccccc21)Nc1ccc2c(c1)OCCO2`, the inhibition was -1.14% (inactive).

For `CSc1ccccc1NC(=O)c1cc(Cl)sc1Cl`, the inhibition is -0.22% (inactive).

In the case of `Cc1ccc(-c2nc3ccccc3[nH]2)cc1N`, the inhibition was 6.54% (active).

For the compound `COc1ccc(CSc2nnc(-c3cccc(C)c3)n2C)cc1`, the inhibition was -0.99% (inactive).

`Cc1sc2nc(SCC(=O)c3ccc(O)c(O)c3)n(Cc3ccco3)c(=O)c2c1C`: the inhibition was -0.17% (inactive).

Regarding `C=CCN1C(=O)[C@H](CC(=O)NCCCN2CCCC2=O)[C@@]2(C(=O)OCC)CCCC=C12`, the inhibition was 0.2% (inactive).

With `O=S1(=O)c2ccc(Br)cc2OC[C@@H](Cc2ccccc2)N1Cc1cn(Cc2ccco2)nn1`, the inhibition was -0.91% (inactive).

As to `COC(=O)c1ccc(CNC(=O)c2ccc3oc(C(C)C)nc3c2)cc1`, the inhibition was 4.25% (active).

Regarding `CCCCN1CCN(C(=O)c2ccc3c(c2)NC(=O)C(C)(C)O3)CC1`, the inhibition is 0.65% (inactive).

Take `Cc1ccc(Cn2cc(COC(=O)N(C)Cc3ccccc3)nn2)cc1`: the inhibition was -0.12% (inactive).

As for `COC(=O)Cc1nnn2c1[C@H](C)[C@H](c1ccccc1Br)OCC2`, the inhibition was -0.78% (inactive).

As to `Cc1csc(NC(=O)Nc2ccccc2[N+](=O)[O-])n1`, the inhibition is 4.06% (active).

For `CCc1ccc(CN2C(=O)c3ccccc3C2C(=O)NCC2CCCO2)cc1` (stereo unspecified), the inhibition was -0.05% (inactive).

For `O=C(COC(=O)CNC(=O)c1ccccc1F)NCC(F)(F)F`, the inhibition is -0.62% (inactive).

For the compound `Cc1sc2nc(COC(=O)C(NC(=O)c3ccc(Cl)cc3Cl)C(C)C)[nH]c(=O)c2c1C` (stereo unspecified), the inhibition was -0.03% (inactive).

Consider `O=C(Nc1ccc(-n2ccnc2P(=O)(O)c2ccccc2)cc1)c1ccccc1Br`, for which the inhibition is 0.24% (inactive).

For the compound `CCCC(=O)C1=C(N(C)c2ccccc2)CC(C)(C)C(C(=O)OC)C1=O` (stereo unspecified), the inhibition is 0.24% (inactive).

Consider `O=C(NCc1ccccc1)[C@H]1CCCN1C(=O)[C@H]1CCCN1C(=O)N1CCOCC1`, for which the inhibition was 0.17% (inactive).

Turning to `COc1cc(C2CC(=O)Oc3cc(OC)c(OC)c(OC)c32)cc(OC)c1OC` (stereo unspecified), the inhibition is 0.24% (inactive).

Turning to `COc1ccccc1N(C)S(=O)(=O)c1ccc(C(=O)NC2CCCCCC2)cc1`, the inhibition is -0.26% (inactive).

For `CN1C(=O)c2cc(NS(C)(=O)=O)ccc2OC[C@@H]2O[C@@H](CC(=O)NCc3ccc(-c4ccccc4)cc3)CC[C@H]21`, the inhibition is -0.35% (inactive).

Consider `COc1cccc(-c2cnc(OC(C)(C)C)nc2OC(C)(C)C)c1`, for which the inhibition was -0.07% (inactive).

Take `CN(CCNC(=O)c1cc2c(-c3ccccc3F)nn(C)c2s1)C1CCCCC1`: the inhibition was 0.74% (inactive).

With `CN1CCCc2nc(-c3ccccc3)ccc21`, the inhibition was 1.43% (inactive).

Turning to `Cc1ccc2cc(/C=N/Nc3ccc(C(=O)O)cc3)c(Cl)nc2c1`, the inhibition is 4.23% (active).

For `Cc1c(C=O)c2ccccc2n1CCOc1ccccc1`, the inhibition is -1.1% (inactive).

`CC(=O)N1C[C@@H](CO)[C@@H](N(C)C(=O)C(C)(C)C)C[C@H]1c1ccccc1Br`: the inhibition is 0.98% (inactive).

Regarding `COc1ccccc1C(=O)NCCC(=O)NCC(c1ccco1)N1CCCCC1` (stereo unspecified), the inhibition was 0.45% (inactive).

For `O=C(NCCOc1ccccc1)c1ccccc1F`, the inhibition is 6.99% (active).

Consider `Nc1nc2c(ncn2[C@@H]2O[C@H](CNCc3ccc(OCCCN4CCOCC4)cc3)[C@@H](O)[C@H]2O)c(=O)[nH]1`, for which the inhibition is 1.17% (inactive).

As for `C/C(Cc1ccccc1)=N\NC(=O)CNC(=O)c1ccc2c(c1)OCCO2`, the inhibition was 0.38% (inactive).

On to `OC(c1ccccc1)(c1ccccc1)C1CCN(CCCOc2ccc(-c3ccsc3)cc2)CC1`, for which the inhibition is -0.82% (inactive).

In the case of `C[C@@H]1ON(C)[C@H]2C[C@H]3c4cc(N5CCOCC5)ccc4CCN3C[C@@H]12`, the inhibition is 0.27% (inactive).

For the compound `COc1cccc(Nc2nnc(SCC(=O)N3CC(C)OC(C)C3)s2)c1` (stereo unspecified), the inhibition is 0.08% (inactive).

Consider `O=C(CNS(=O)(=O)c1ccccc1F)N1CCN(c2ccccn2)CC1`, for which the inhibition is -0.44% (inactive).

Consider `COc1ccc(CNC(=O)c2ccc3oc(C(C)C)nc3c2)cc1`, for which the inhibition is 3.41% (inactive).

As for `COc1ccc(OCc2cc(C(=O)N3CCCC3)no2)c2ccccc12`, the inhibition was 6.04% (active).

For `Clc1ccc(-c2cc(C3CCNCC3)[nH]n2)c(Cl)c1`, the inhibition is -0.17% (inactive).

Values taken from PubChem BioAssay AID652010 (The Scripps Research Institute Molecular Screening Center, 2013).
